Experimental findings from PubChem BioAssay (NCATS) are described below.

A short description of assay [1]: Cell Viability - BJ (AID 421; calls by dose curve;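 further: potency means the concentration at half of the fitted maximal effect; cells exposed to compound for 40 hours at 37 °C before readout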). The conditions noted are these: BJ fibroblast viability, qHTS. The method, boiled down: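 Cytotoxicity as drop in intracellular ATP (CellTiter-Glo, 20 min RT) after 40 hr compound exposure of BJ fibroblasts at 37 °C. Titrations scaled between DMSO and 100 uM tamoxifen, Hill-fitted for AC50.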
Assay [2] can be described thus: Cell Viability - Jurkat (AID 426;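 active means dose-dependent loss of cell ATP signal giving a full or clear fitted curve, ranked by lower potency value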; further: potency means the concentration at half of the fitted maximal effect). The settings on record: qHTS. An outline of the steps: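 Jurkat (Clone E6-1) cells, 5000/well in complete medium, exposed to compounds for 40 hr at 37C; intracellular ATP measured by CellTiter-Glo luminescence after 20 min at room temperature. AC50 from Hill fits.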
Assay [3] in a line: Cell Viability - Hek293 (AID 427;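 active means compounds whose dose-response curve shows a full or clear partial loss of cell viability, called from curve shape rather than a numeric limit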;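 further: potency means the concentration at half of the fitted maximal effect; cells exposed to compound for 40 hours at 37 °C before reading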). The settings on record: qHTS. The method, boiled down:
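Luminescent ATP content (CellTiter-Glo, 20 min at room temperature) was measured after a 40 hr, 37 °C compound exposure of HEK293 cells. AC50 values came from Hill-equation fits of qHTS concentration-response data normalized to DMSO and 100 uM tamoxifen.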
Background: qHTS replaces the single test concentration by a dilution series.

The nature of assay [4]: Cell Viability - HepG2 (AID 433; calls by dose curve;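 further: potency means the concentration at half of the fitted maximal effect; potency for ATP loss meaning cytotoxicity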). The conditions noted are these: qHTS. The method, boiled down:
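HepG2 cells, 1500 per well, treated 40 hr at 37 °C in complete medium; viability from intracellular ATP by CellTiter-Glo luminescence. Normalized to DMSO and 100 uM tamoxifen; AC50 from Hill fit of qHTS concentration-response.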

A short description of assay [5]: Cell Viability - MRC5 (AID 434; calls by dose curve;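 further: potency means the concentration at half of the fitted maximal effect; potency reflects cytotoxicity seen as loss of intracellular ATP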). The settings on record: MRC5 lung fibroblast viability, qHTS. An outline of the steps: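 MRC5 normal human lung fibroblasts (1500/well) were treated with compounds for 40 hr at 37 °C in complete medium, and viable cells were measured as intracellular ATP by CellTiter-Glo luminescence. AC50 came from Hill fits, normalized to DMSO and 100 uM tamoxifen.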

A short description of assay [6]: Cell Viability - SK-N-SH (AID 435; calls by dose curve;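 further: potency means the concentration at half of the fitted maximal effect; compound exposure lasted 40 h at 37 °C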). The conditions noted are these: SK-N-SH neuroblastoma cell viability qHTS. The method, boiled down: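 SK-N-SH neuroblastoma cells (1500/well) treated 40 h at 37 °C in complete medium; viability read as cellular ATP by CellTiter-Glo luminescence. Normalized to DMSO and 100 uM tamoxifen; AC50 from Hill fits of qHTS concentration-response.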

Assay [7] deals with Mitogen-activated protein kinase 10 (Mus musculus) (UniProt Q61831). The assay is described as follows: JNK3 AlphaScreen Assay (AID 530; active means well fitted curve in either direction with a large enough effect, not every such curve was filed as active;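 further: kinase came from lysate of stimulated human HepG2 cells; signal reports phosphorylation of biotinylated GST-cJun 1-79 at Ser73 with 10 µM ATP; on the % scale 0 is the no-effect control and ±100 the full control effect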). The method, boiled down:
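Inhibitors reduce antibody binding to phosphorylated biotin-cJun, lowering AlphaScreen luminescence. Lysates from HepG2 cells pre-activated by IL-1beta plus TNF-alpha supplied JNK3; compounds were titrated.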
Background: Bead proximity is the source of the signal in Alpha formats.

A short description of assay [8]: Cell Viability - N2a (AID 540). Further: nearly all actives have a fitted effect of over 45% in size. Further: potency means the concentration at half of the fitted maximal effect.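 On activity change, negative = cytotoxicity: plate controls were DMSO alone for no effect and tamoxifen control for full effect.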 The conditions noted are these: N2a mouse neuroblastoma cell viability; activity change, negative = cytotoxicity: at 92.2 µM (top of the series). The method, boiled down:
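Mouse neuroblastoma N2a cells, 1500/well, exposed to compounds 40 h at 37 °C in complete medium. Viability measured as cellular ATP by CellTiter-Glo luminescence; AC50 from Hill fits of concentration-response.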

Assay [9] in a line: Cell Viability - NIH 3T3 (AID 541). Further: nearly all actives have a fitted effect of over 25% in size. Further: potency means the concentration at half of the fitted maximal effect.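 On activity change, negative = cytotoxicity: plate controls were DMSO alone for no effect and tamoxifen positive control for full effect.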 The conditions noted are these: NIH 3T3 cell viability, qHTS; activity change, negative = cytotoxicity: at 92.2 µM (top of the series). An outline of the steps:
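Mouse NIH 3T3 fibroblasts, 1000 cells/well, rested 5 hr at 37 °C, then exposed to compound for 40 hr at 37 °C in complete medium. Viability read as intracellular ATP by CellTiter-Glo luminescence; AC50 from Hill-equation fits of concentration-response data.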

Assay [10] is described as follows: Cell Viability - HUV-EC-C (AID 542). Further: nearly all actives have a fitted effect of over 35% in size. Further: potency means the concentration at half of the fitted maximal effect. On activity change, negative = cytotoxicity: on the % scale 0 is the no-effect control and ±100 the full control effect. The method, boiled down:
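HUV-EC-C human vascular endothelial cells, 1000/well, exposed to compound for 40 hr at 37 °C in complete medium. Intracellular ATP was read by CellTiter-Glo luminescence. AC50 came from Hill-equation fits of concentration-response data.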

Assay [11] in a line: Cell Viability - H-4-II-E (AID 543). Further: nearly all actives have a fitted effect of over 35% in size. Further: potency means the concentration at half of the fitted maximal effect. An outline of the steps:
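Rat hepatoma H-4-II-E cells, 1500 per well, treated 40 h at 37 °C in complete medium. Cellular ATP read by CellTiter-Glo luminescence; AC50 from Hill fits of concentration-response.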

Assay [12] in a line: Cell Viability - SH-SY5Y (AID 544). Further: nearly all actives have a fitted effect of over 55% in size. Further: potency means the concentration at half of the fitted maximal effect. An outline of the steps:
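SH-SY5Y human neuroblastoma cells (1500/well) incubated 5 h, then compound-treated 40 h at 37 °C in complete medium. Viability read as intracellular ATP by CellTiter-Glo luminescence after 20 min; AC50 from Hill-equation fits of qHTS concentration-response.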

Assay [13] is described as follows: Cell Viability - Renal Proximal Tubule (AID 545). Further: nearly all actives have a fitted effect of over 40% in size. Further: potency means the concentration at half of the fitted maximal effect.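 On activity change, negative = cytotoxicity: 0% = DMSO only and -100% = 100 µM tamoxifen.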 The conditions noted are these: renal proximal tubule cells viability; activity change, negative = cytotoxicity: at 91.7 µM (top of the series). The method, boiled down:
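Rat renal proximal tubule primary cells, 1000/well, exposed to compounds for 40 hr at 37 °C in complete medium; cellular ATP read by CellTiter-Glo luminescence. AC50 from concentration-response fitted with standard Hill equation.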

Assay [14] concerns the target Cytochrome P450 1A2 (Homo sapiens) (UniProt P05177). The assay is described as follows: p450-cyp1a2 (AID 410; calls by dose curve; further: potency means the concentration at half of the fitted maximal effect;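 on activity change, negative = inhibition: -100% = full effect of reference inhibitor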). The method, boiled down: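 20nM CYP1A2 with 100uM Luciferin-ME (at Km) in 100mM KPO4; compound preincubated 10 min, NADPH regeneration added, 60 min at room temperature. Luciferin quantified by luminescence after detection reagent; normalized to 57 uM furafylline.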

The nature of assay [15]: NFAT Signaling Pathway (AID 444; active means well fitted curve in either direction with a large enough effect, not every such curve was filed as active;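 further: carbachol stimulus at about its EC50 of 1 µM final; on the % scale 0 is the no-effect control and ±100 the full control effect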). The settings on record: Jurkat NFAT-bla M1, carbachol, beta-lactamase ratio, 5 h; at 38 µM (top of the series) unless noted. An outline of the steps: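 Jurkat cells carrying an NFAT-driven β-lactamase reporter and co-transfected muscarinic M1 receptor were treated with compound plus carbachol (1 uM final, an EC50 level) for 5 h at 37 °C. CCF4 loading followed for 1 h at RT; 460/530 nm ratio gave %activity.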

Assay [16] addresses Glucocorticoid receptor (Homo sapiens) (UniProt P04150). The assay is described as follows: GR-GFP Redistribution (AID 450;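 active means compounds whose dose series gives a full or clear partial fitted curve of increased nuclear translocation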; further: potency means the concentration at half of the fitted maximal effect). The settings on record: U2OS GR-GFP nuclear translocation, laser cytometry, 2 h.
For assay [17] the target is unchanged. The assay is described as follows: GR-EFC Redistribution (AID 451; calls by dose curve; further: potency means the concentration at half of the fitted maximal effect). The conditions noted are these: CHO-K1 GR-EFC translocation, beta-gal luminescence, 2 h. The method, boiled down:
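CHO-K1 cells stably expressing nuclear-localized β-gal enzyme acceptor and GR fused C-terminally to the enzyme donor fragment; ligand-driven nuclear translocation restores β-gal by complementation. Compounds titrated up to 46 uM final, 2 h at 37 °C; luminescence read.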

Assay [18] is described as follows: Stat Signaling Pathway (AID 446; active means well fitted curve in either direction with a large enough effect, not every such curve was filed as active;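 further: ME-180 cervical cancer cells given 40 pM IL-6 alongside compound; SIE-controlled beta-lactamase reporter measured as 460/530 nm FRET emission ratio; on the % scale 0 is the no-effect control and ±100 the full control effect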). The settings on record: ME-180 SIE beta-lactamase reporter, IL-6 stimulated, 5 h; at 38 µM (top of the series) unless noted. An outline of the steps: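 Reporter line: ME-180 cervical carcinoma, SIE-beta-lactamase. Treatment: compound with 40 pM IL-6, 5 hrs, 37 C, in low-serum OPTI-MEM with 10 mM HEPES pH 7.3. Detection: 460/530 nm fluorescence.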

Values joined by “and” are separate entries in the source; they are usually repeats but may differ in a detail not shown here. Equal values may be shown once. A number with no mark means an inactive call. Results filed as inconclusive are left out. Active and inactive are the calls of the source. Unless noted, the call rests on the fitted dose curve; in most records, active means well fitted curve in the direction sought with a large enough effect; inconclusive means small, poorly fitted or top-dose-only effect, or another doubt; inactive means no such curve, though single readings can be large; an effect the other way counts as inactive or inconclusive.

Sequence of Cytochrome P450 1A2 (Homo sapiens) (P05177 whole entry, looked up): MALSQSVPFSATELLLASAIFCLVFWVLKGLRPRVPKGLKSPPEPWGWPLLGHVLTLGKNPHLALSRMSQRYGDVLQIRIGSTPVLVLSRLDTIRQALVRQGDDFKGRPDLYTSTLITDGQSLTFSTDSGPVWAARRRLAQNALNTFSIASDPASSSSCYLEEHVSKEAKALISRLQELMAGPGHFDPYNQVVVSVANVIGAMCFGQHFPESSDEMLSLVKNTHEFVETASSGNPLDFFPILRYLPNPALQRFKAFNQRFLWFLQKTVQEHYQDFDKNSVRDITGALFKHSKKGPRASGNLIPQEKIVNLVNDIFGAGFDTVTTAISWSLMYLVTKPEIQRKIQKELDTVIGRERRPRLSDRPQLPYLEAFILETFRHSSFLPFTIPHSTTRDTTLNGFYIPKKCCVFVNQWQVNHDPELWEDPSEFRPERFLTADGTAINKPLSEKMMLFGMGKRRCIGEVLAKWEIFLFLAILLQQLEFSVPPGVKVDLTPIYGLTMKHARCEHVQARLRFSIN
Sequence of Glucocorticoid receptor (Homo sapiens) (P04150 whole entry, looked up): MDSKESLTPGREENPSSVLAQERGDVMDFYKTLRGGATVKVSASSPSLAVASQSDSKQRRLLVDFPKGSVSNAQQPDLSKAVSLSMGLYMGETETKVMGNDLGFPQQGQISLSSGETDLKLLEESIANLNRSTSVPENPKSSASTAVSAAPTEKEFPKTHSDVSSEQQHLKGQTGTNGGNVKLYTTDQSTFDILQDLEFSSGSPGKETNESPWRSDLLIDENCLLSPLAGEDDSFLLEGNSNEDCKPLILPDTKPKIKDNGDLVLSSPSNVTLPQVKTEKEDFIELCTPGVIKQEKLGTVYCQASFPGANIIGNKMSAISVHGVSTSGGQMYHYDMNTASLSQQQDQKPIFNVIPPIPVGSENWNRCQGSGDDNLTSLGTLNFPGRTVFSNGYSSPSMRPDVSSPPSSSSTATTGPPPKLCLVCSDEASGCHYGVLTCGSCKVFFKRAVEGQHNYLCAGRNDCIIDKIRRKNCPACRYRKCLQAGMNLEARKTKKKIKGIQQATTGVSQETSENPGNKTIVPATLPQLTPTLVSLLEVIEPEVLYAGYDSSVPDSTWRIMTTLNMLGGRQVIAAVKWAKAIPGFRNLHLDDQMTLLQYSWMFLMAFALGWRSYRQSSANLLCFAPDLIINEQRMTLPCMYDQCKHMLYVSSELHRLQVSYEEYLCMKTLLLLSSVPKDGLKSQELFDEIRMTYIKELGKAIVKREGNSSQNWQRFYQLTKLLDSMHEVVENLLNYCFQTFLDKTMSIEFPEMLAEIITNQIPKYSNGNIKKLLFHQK

With `Clc1ccccc1Cl`, the Potency in [1], in assay [2], in [3], in assay [4], in assay [5] and in [6] was above 92 µM each time. The outcome in [7] was inactive. In addition, the Potency entry in assay [8], in [9], in assay [10], in [11], in assay [12] and in assay [13] was “inactive” throughout.

Take `C=CCN=C=S`: the Potency in assay [1], in [2], in assay [3], in [4], in assay [5] and in assay [6] was above 92 µM in each case. Moreover, the call in assay [7] was inactive. The Potency result in assay [8], in [9], in assay [10], in assay [11], in assay [12] and in [13] was “inactive” each time.

With `CC(C)CCON=O`, the Potency in [1], in [2], in [3], in [4], in assay [5] and in assay [6] was above 92 µM in each case. In addition, in assay [7], the outcome was inactive. The Potency entry in assay [8], in assay [9], in assay [10], in assay [11], in assay [12] and in [13] was “inactive” in each case.

As for `O=C1C2CC=CCC2C(=O)N1SC(Cl)(Cl)Cl` (configuration not stated), the Potency in assay [1] was 54.5 µM (active) and 21.4 µM (active); in assay [2], 4.24 µM (active) and 4.76 µM (active); in assay [3], 26.5 µM (active) and 26.9 µM (active); in assay [4], 40.6 µM (active) and 37.9 µM (active); in [5], 24.9 µM (active) and 14.7 µM (active); in assay [6] it was 27.7 µM (active) and 13.2 µM (active). In addition, the Potency in [8] was 20 µM (active) and 10 µM (active); in assay [9] it was 5.01 µM (active) and 2 µM (active); in assay [10], 50.1 µM (active) and 25.1 µM (active); in assay [11], 7.94 µM (active) and 6.31 µM (active); in [12], 2 µM (active) and 1 µM (active); in assay [13] it was 3.98 µM (active) and 3.16 µM (active). Moreover, the molecule was called inactive in [7].

On to `O=CC=O`, for which the Potency in assay [1], in assay [2], in assay [3], in assay [4], in assay [5] and in assay [6] was above 92 µM in each case. For the same molecule, the Potency in assay [9] was 12.6 µM (active). Further, the Potency entry in [8], in assay [10], in assay [11] and in assay [13] was “inactive” throughout.

With `c1ccc2c(c1)[I+]c1ccccc1-2`, the Potency in assay [14] was 126 nM (active) and 20 nM (active); in assay [16], above 46 µM; in assay [17], above 46 µM. In assay [15], the activity change, negative = inhibition was -17.4%.

Turning to `CCN(CCCl)Cc1ccccc1Br`, the results for the Potency in [14], in assay [16] and in assay [17] were 15.8 µM (active), above 46 µM and above 46 µM, respectively. Also, in assay [15], the activity change, negative = inhibition was -24.5%.

Take `CCCCCl`: the Potency in assay [1], in [2], in assay [3], in assay [4], in [5] and in [6] was above 92 µM in each case. In addition, in assay [7], the outcome was inactive. For the same molecule, the Potency result in assay [8], in [9], in assay [10], in assay [11], in assay [12] and in [13] was “inactive” throughout.

`O=C/C=C/c1ccccc1`: the Potency in assay [1] is above 92 µM; in assay [4], above 92 µM; in [5], above 92 µM; in assay [6], above 92 µM; in assay [9] it was 12.6 µM (active). Moreover, the Potency result in assay [8], in assay [10], in assay [11], in assay [12] and in [13] was “inactive” in each case.

On to `ClCC1CO1` (configuration not stated), for which the Potency in [1], in assay [2], in [3], in assay [4], in assay [5] and in assay [6] was above 92 µM in each case. Besides, the molecule was called inactive in assay [7]. The Potency entry in assay [8], in assay [9], in assay [10], in assay [11], in [12] and in [13] was “inactive” in each case.

In the case of `Cc1cc(C)cc(C(=O)OC2C[C@H]3CC[C@@H](C2)N3C)c1` (some centres not stated), the Potency in assay [16] and in [17] was above 46 µM in each case. Further, the outcome in assay [7] was inactive.

Take `O=Cc1ccco1`: the Potency in [1], in [2], in assay [3], in assay [4], in [5] and in assay [6] was above 92 µM each time. The Potency entry in assay [8], in assay [9], in [10], in assay [11], in [12] and in assay [13] was “inactive” each time.

Regarding `CCCn1c(=O)c2[nH]c(C3CCCC3)nc2n(CCCOC(=O)c2ccc(S(=O)(=O)F)cc2)c1=O`, the Potency entry in assay [14] is “inactive”. Besides, the activity change, negative = inhibition in assay [15] is -34.5%. Also, the activity, negative = inhibition in assay [18] is -25.7%. The Potency in assay [16] and in assay [17] was above 46 µM throughout.
